Experimental data from the supplement of paper PMC8728848.
Many of the other results were omitted from the sample, so the strongest signals are more common in it than they were.

Assays:
Assay in all cases: glycan array binding signal (z-score within array); higher = stronger binding
Conditions in all cases: glycan notation: IUPAC condensed, linker removed
[1] = target: Fuc(a1-2)Gal
Procedure, shortened: (§1)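 Negative Z-scores can be read as non-binding. The Z-score is calculated within each array and then averaged across arrays of one protein sequence at different concentrations or buffers and across linkers. Arrays, 3228 in all, were curated from the Consortium for Functional Glycomics database and kept only where the protein sequence was available.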

[2] = target: Fuc(a1-2)[Gal(a1-3)]Gal
Procedure, shortened: as §1

[3] = target: Fuc(a1-3)[Gal3S(b1-4)]Glc6S
Procedure, shortened: as §1

[4] = target: Gal(a1-3)GalNAc
Procedure, shortened: as §1

[5] = target: Gal(a1-4)Gal(b1-4)Glc
Procedure, shortened: as §1

[6] = target: Gal(a1-4)GlcNAc
Procedure, shortened: as §1

[7] = target: Gal(b1-2)Gal
Procedure, shortened: as §1

[8] = target: Gal(b1-4)GalNAc(a1-3)[Fuc(a1-2)]Gal(b1-4)GlcNAc
Procedure, shortened: as §1

[9] = target: Gal(b1-4)GlcNAc(b1-3)GalNAc
Procedure, shortened: as §1

[10] = target: Gal3S(b1-4)GlcNAc
Procedure, shortened: as §1

[11] = target: Gal3S(b1-4)[Fuc(a1-3)]Glc
Procedure, shortened: as §1

[12] = target: GalNAc(b1-4)GlcNAc
Procedure, shortened: as §1

[13] = target: GlcA(b1-3)Gal
Procedure, shortened: as §1

[14] = target: GlcNAc(b1-4)GlcNAc(b1-4)GlcNAc(b1-4)GlcNAc(b1-4)GlcNAc(b1-4)GlcNAc
Procedure, shortened: as §1

[15] = target: Neu5Ac(a2-3)Gal(b1-3)GalNAc
Procedure, shortened: as §1

[16] = target: Neu5Ac(a2-3)Gal(b1-3)GalNAc(b1-3)Gal(a1-4)Gal(b1-4)Glc
Procedure, shortened: as §1

[17] = target: Neu5Ac(a2-3)Gal(b1-3)GalNAc(b1-4)[Neu5Ac(a2-3)]Gal(b1-4)Glc
Procedure, shortened: as §1

[18] = target: Neu5Ac(a2-3)Gal(b1-3)[Neu5Ac(a2-6)]GalNAc
Procedure, shortened: as §1

[19] = target: Neu5Ac(a2-3)Gal(b1-4)Glc
Procedure, shortened: as §1

[20] = target: Neu5Ac(a2-3)Gal(b1-4)GlcNAc(b1-2)Man(a1-3)[GlcNAc(b1-2)Man(b1-4)GlcNAc(b1-2)Man(a1-6)]Man(b1-4)GlcNAc(b1-4)GlcNAc
Procedure, shortened: as §1

[21] = target: Neu5Ac(a2-3)Gal(b1-4)GlcNAc(b1-6)[Neu5Ac(a2-3)Gal(b1-3)]GalNAc
Procedure, shortened: as §1

[22] = target: Neu5Ac(a2-3)Gal(b1-4)GlcNAc6S
Procedure, shortened: as §1

[23] = target: Neu5Ac(a2-3)Gal(b1-4)[Fuc(a1-3)]GlcNAc(b1-3)Gal(b1-4)[Fuc(a1-3)]GlcNAc(b1-3)Gal(b1-4)[Fuc(a1-3)]GlcNAc
Procedure, shortened: as §1

[24] = target: Neu5Ac(a2-3)GalNAc(b1-4)GlcNAc
Procedure, shortened: as §1

[25] = target: Neu5Ac(a2-6)Gal(b1-4)GlcNAc(b1-2)Man(a1-3)[GlcNAc(b1-2)Man(a1-6)]Man(b1-4)GlcNAc(b1-4)GlcNAc
Procedure, shortened: as §1

[26] = target: Neu5Ac(a2-6)Gal(b1-4)GlcNAc(b1-2)Man(a1-6)[GlcNAc(b1-2)Man(a1-3)]Man(b1-4)GlcNAc(b1-4)GlcNAc
Procedure, shortened: as §1

[27] = target: Neu5Ac(a2-6)GalNAc(b1-4)GlcNAc
Procedure, shortened: as §1

B1: LYVE-1 (Homo sapiens), Q9Y5Y7 (protein)
chain: MARCFSLVLLLTSIWTTRLLVQGSLRAEELSIQVSCRIMGITLVSKKANQQLNFTEAKEACRLLGLSLAGKDQVETALKASFETCSYGWVGDGFVVISRISPNPKCGKNGVGVLIWKVPVSRQFAAYCYNSSDTWTNSCIPEIITTKDPIFNTQTATQTTEFIVSDSTYSVASPYSTIPAPTTTPPAPASTSIPRRKKLICVTEVFMETSTMSTETEPFVENKAAFKNEAAGDPEVKFNWYVDGVEVHNAKPREEQYNSTYRVVSLVTVLHQDWLNGKEYKCKVSNKALPAPIEKTISKAKGQPREPQVYTLPPSRDELTKNQVSLTCLVKGFYPSDIAVEWESNGQPENNYKTTPPVLDSDGSFFLYSKLTVDKSRWQQGNVFSCSVMHEALHNHYTQRSLSLSPGK
glycan array binding signal (z-score) [1]: -0.222 | glycan array binding signal (z-score) [2]: 0.242 | glycan array binding signal (z-score) [3]: -0.066 | glycan array binding signal (z-score) [4]: -0.27 | glycan array binding signal (z-score) [5]: -0.09 | glycan array binding signal (z-score) [6]: -0.269 | glycan array binding signal (z-score) [7]: -0.409 | glycan array binding signal (z-score) [8]: -0.338 | glycan array binding signal (z-score) [9]: -0.411 | glycan array binding signal (z-score) [10]: -0.036 | glycan array binding signal (z-score) [11]: -0.34 | glycan array binding signal (z-score) [12]: -0.259 | glycan array binding signal (z-score) [13]: -0.466 | glycan array binding signal (z-score) [14]: -0.624 | glycan array binding signal (z-score) [15]: 3.93 | glycan array binding signal (z-score) [16]: 1.74 | glycan array binding signal (z-score) [17]: 4.82 | glycan array binding signal (z-score) [18]: 0.133 | glycan array binding signal (z-score) [19]: 0.324 | glycan array binding signal (z-score) [20]: -0.128 | glycan array binding signal (z-score) [21]: 6.79 | glycan array binding signal (z-score) [22]: -0.351 | glycan array binding signal (z-score) [23]: 5.13 | glycan array binding signal (z-score) [24]: 3.73 | glycan array binding signal (z-score) [25]: -0.596 | glycan array binding signal (z-score) [26]: -0.436 | glycan array binding signal (z-score) [27]: 2.4
